Assay outcomes (PubChem)
Rows were chosen to be rich in hits. Some 12% of all compounds tested hit in one or more screens of this group.
G9a block – G9a (human) methyltransferase inhibition; Potency, µM (titrated, usually from 102 µM), actives largely listed as inhibitors; G9a H3K9 monomethylation, AlphaScreen, 2 h; Q96KQ7; 350,000 tested, 8.8% active; further: nearly all actives have a fitted effect of over 75% in size
Target sequence (Q96KQ7 913-1193 limits assumed): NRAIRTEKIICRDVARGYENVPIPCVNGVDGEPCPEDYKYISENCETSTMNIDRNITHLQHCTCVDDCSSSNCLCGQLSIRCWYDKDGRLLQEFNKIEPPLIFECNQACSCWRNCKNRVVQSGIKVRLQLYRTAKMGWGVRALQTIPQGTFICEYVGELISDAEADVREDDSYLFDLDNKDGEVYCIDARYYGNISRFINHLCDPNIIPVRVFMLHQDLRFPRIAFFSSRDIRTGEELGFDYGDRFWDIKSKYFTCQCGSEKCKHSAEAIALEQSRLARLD
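G9a (20 nM) preincubated 15 min RT with compounds, then 500 nM biotinylated H3K9 peptide and 20 uM SAM added; 2 h RT reaction. Monomethyl-H3K9 product detected by AlphaScreen with anti-H3K9me1 antibody, streptavidin donor and anti-rabbit IgG acceptor beads.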
HP1b chromo inh – HP1-beta chromodomain-methylated histone interaction inhibition; AID 540317; AlphaScreen HP1-beta / biotin-H3K9me3 peptide binding; Potency, µM (series often up to 114 µM), usual class: inhibitors; 390,000 tested, 0.56% active; further: nearly all actives have a fitted effect of over 70% in size
Target sequence (P83916 whole entry, looked up): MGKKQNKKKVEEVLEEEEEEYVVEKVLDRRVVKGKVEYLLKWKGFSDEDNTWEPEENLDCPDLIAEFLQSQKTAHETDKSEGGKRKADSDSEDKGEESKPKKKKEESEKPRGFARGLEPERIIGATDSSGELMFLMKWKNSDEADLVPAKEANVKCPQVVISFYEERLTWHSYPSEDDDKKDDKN
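Compound inhibition of the preformed complex between 50 nM HP1-beta and 50 nM biotinylated H3K9me3 peptide was read by AlphaScreen. Buffer was PBS pH 7.4 with 0.01% Tween-20. Incubations ran 30 min at room temperature, with 10 ug/mL donor/acceptor beads.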
L3MBTL1 block – inhibitors of human L3MBTL1; Q9Y468; AlphaScreen L3MBTL1–H3K9me1 peptide binding; Potency, µM (series often up to 57.1 µM), usual class: inhibitors; 230,000 tested, 0.66% active; AID 485360; further: nearly all actives have a fitted effect of over 60% in size
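Displacement of a biotinylated histone H3(1-15) peptide monomethylated at Lys9 (75 nM) from L3MBTL1 (50 nM) was measured by AlphaScreen after a 30 min room-temperature compound incubation; cefsulodin titration served as intraplate control.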
BAZ2B inh – BAZ2B (human) inhibition | Q9UIF8 | AlphaScreen BAZ2B-H3K14Ac peptide displacement | Potency, µM (highest dose often 114 µM), usual class: inhibitors | 360,000 tested, 4.4% active; further: nearly all actives have a fitted effect of over 60% in size
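AlphaScreen displacement: compounds (up to 110uM) incubated 30 min at room temperature with a preformed 50 nM BAZ2B/50 nM biotinylated H3K14Ac peptide complex in PBS pH 7.4 with Tween-20. Donor and acceptor beads at 10 ug/mL final added, 20 min light-protected before reading.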
Sfp inh – inhibitors of Bacillus subtilis Sfp phosphopantetheinyl transferase | Q9F4F7 | Biochemical Sfp PPTase activity, qHTS | Potency, µM, usual class: inhibitors | 310,000 tested, 3.5% active | AID 1490;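 further: the enzyme is Sfp with the accession as filed and its product quenches rhodamine fluorescence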
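Sfp 15 nM + cpd, 15 min RT; start w/ rhodamine-CoA 5 uM, BHQ-2-YbbR 12.5 uM (final); 50 mM Hepes pH 7.6, 10 mM MgCl2, 0.01% NP-40, 0.01% BSA; read 525/598 nm at 0 and 30 min.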
JMJD2A Tudor – inhibitors of human JMJD2A Tudor domain. AlphaScreen JMJD2A-Tudor / H3K4me3 peptide binding. Potency, µM (highest dose often 114 µM), usual class: inhibitors. 390,000 tested, 4.4% active. AID 504339; further: nearly all actives have a fitted effect of over 50% in size
Sfp PPTase conf – confirmation of Bacillus subtilis Sfp PPTase inhibitors | shares compounds with Sfp inh | Sfp PPTase enzymatic assay, qHTS titration | Potency, µM (titrated, usually from 114 µM), hits mostly inhibitors | 380 tested, 79% active
Sfp PPTase gel – Inhibits B. subtilis Sfp phosphopantetheinylation. shares compounds with Sfp inh. purified Sfp, gel-based phosphopantetheinylation read-out. Potency, µM, most hits filed as inhibitors. 210 tested, 20% active;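 active means potency below 100 µM; inconclusive means dose-dependent response but potency above 100 µM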;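 further: potency is an IC50 for inhibitors of Sfp transfer activity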
Numbers stand for hits; ! = not active in a repeat; [ ] = dose if it differs, or a comment. Unless noted, the call rests on the fitted dose curve; in most records, active means well fitted curve in the direction sought with a large enough effect; inconclusive means small, poorly fitted or top-dose-only effect, or another doubt; inactive means no such curve, though single readings can be large; an effect the other way counts as inactive or inconclusive.

`NCCNCCNCCN` gave G9a block inactive, HP1b chromo inh inactive, L3MBTL1 block inconclusive, BAZ2B inh inconclusive, Sfp inh inactive and JMJD2A Tudor inactive.
Screening O=c1c(-c2cccc(F)c2)nc2cncnc2n1Cc1ccccc1 returned G9a block inactive[12.7 µM] and Sfp inh inactive.
For O=[N+]([O-])c1ccc(S(=O)(=O)NN=Cc2ccc3c(c2)OCO3)cc1 the results were HP1b chromo inh inactive and JMJD2A Tudor inactive.
O=C(N/N=C/c1cc2c(cc1Br)OCO2)c1cccnc1 was read as G9a block inactive, HP1b chromo inh inactive, BAZ2B inh inactive, Sfp inh inactive and JMJD2A Tudor inactive.
`CN=c1nc(-c2ccccc2)n(-c2ccccc2)s1` gave G9a block 1.1µM!, HP1b chromo inh 7.1µM, L3MBTL1 block inactive, BAZ2B inh 8.9µM, JMJD2A Tudor 22µM and Sfp PPTase conf 0.83µM.
Screening CN(CCCN1c2ccccc2CCc2ccccc21)CC(=O)c1ccc(Cl)cc1 returned G9a block inconclusive, Sfp inh 50µM, Sfp PPTase conf 37µM and Sfp PPTase gel inactive.
For CCOc1ccc2[nH]c(=O)c(C(c3nnnn3Cc3ccco3)N3CCC(C)CC3)cc2c1 (stereo not given) the results were G9a block inconclusive, HP1b chromo inh inactive, L3MBTL1 block inactive, BAZ2B inh inactive, Sfp inh 3.55µM, JMJD2A Tudor inactive and Sfp PPTase conf 8.35µM.
`Cc1ccc(NC(=S)NC(=O)c2sc3ccccc3c2Cl)c(C(=O)O)c1` gave G9a block 45µM, L3MBTL1 block inactive, BAZ2B inh 50µM, Sfp inh 16µM and Sfp PPTase conf 53µM.
`CNc1ccccc1C(C)(C)c1cc(-c2ccco2)n[nH]1` gave G9a block 35.5µM, HP1b chromo inh inconclusive, L3MBTL1 block inactive, BAZ2B inh inactive, Sfp inh 56.2µM, JMJD2A Tudor inconclusive, Sfp PPTase conf 23.5µM and Sfp PPTase gel inactive.
Screening Nc1c(C(=O)C2CC2)sc2nc3c(cc12)CCC3 returned G9a block inconclusive, HP1b chromo inh inactive, L3MBTL1 block inactive, BAZ2B inh inactive, Sfp inh inactive and JMJD2A Tudor inactive.
`O=C(CSc1ncccn1)NNC(=O)c1ccccc1` gave HP1b chromo inh inactive and JMJD2A Tudor inactive.
Screening CCCNC(=O)N1CCCN(S(=O)(=O)c2ccc3c(ccn3CC)c2)CC1 returned G9a block inactive, HP1b chromo inh inactive, BAZ2B inh inactive and JMJD2A Tudor inactive.
For CCn1c2c(c(=O)n3ncc(C(=O)N4CCN(c5ccc(C(C)=O)cc5)CC4)c13)CN(Cc1ccc(OC)cc1)CC2 the results were G9a block inactive, HP1b chromo inh inactive, BAZ2B inh inactive and JMJD2A Tudor inactive.
`c1cn2cc(CSC3CCCCC3)nc2s1` gave G9a block inconclusive, HP1b chromo inh inactive, BAZ2B inh inactive, Sfp inh 3.2µM, JMJD2A Tudor inactive, Sfp PPTase conf inactive and Sfp PPTase gel inactive.
